The values that follow come from PubChem BioAssay AID504832 (National Center for Advancing Translational Sciences (NCATS), 2011).

Molecules are shown by their SMILES. The campaign covered roughly 310,000 compounds. About 18,000 (5.8%) were called active. Roughly 22% stayed inconclusive and do not appear here. The call rests on the fitted dose curve; in most records, active means well fitted inhibition curve with a large enough effect; inconclusive means small, poorly fitted or top-dose-only effect, or another doubt; inactive means no such curve, though single readings can be large or run the other way. The full list was thinned out, with actives kept by preference.
On the % scale 0 is the no-effect control and ±100 the full control effect; potency means the concentration at half of the fitted maximal effect.

This assay can be described thus: Primary qHTS for delayed death inhibitors of the malarial parasite plastid, 48 hour incubation. The settings on record: P. falciparum luciferase growth in erythrocytes; series mostly up to 28.7 µM; activity change, negative = inhibition: at the top concentration. In outline: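 Growth was read as firefly luciferase luminescence after a 48 h, 37 C, 5% CO2 exposure of compounds to reporter-bearing P. falciparum cultures (0.1% parasitemia, 2% hematocrit final) in Albumax-supplemented RPMI 1640.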
Background: Quantitative high-throughput screening tests each substance at several concentrations.
As to `Cc1ccccc1N1CCN(C2CCCN(C(=O)c3ocnc3C)C2)CC1` (configuration not stated), the “activity change, negative = inhibition” value was -4.29% (inactive).

As to `O=S(=O)(Nc1cc(S(=O)(=O)N2CCOCC2)ccc1N1CCCC1)c1cccs1`, the “activity change, negative = inhibition” value was 13.2% (inactive).

`COC(=O)c1ccc(CSc2ccccc2C)o1`: the “activity change, negative = inhibition” value is -1.17% (inactive).

As for `CC(C)CC(O)C1CCN(C(=O)CCc2nnc(-c3ccc4c(c3)OCO4)o2)CC1` (configuration not stated), the “activity change, negative = inhibition” value was -7.2% (inactive).

With `CCc1ccc(-c2nn(-c3ccccc3)cc2CSC(=N)N)cc1`, the Potency is 4.15 µM (active).

`CCc1nc(SCC(=O)Nc2ccccc2OC)n[nH]1`: the “activity change, negative = inhibition” value was 29.7% (inactive).

As to `CCc1cc2c(=O)n(-c3ccccc3)c(SCC(=O)O)nc2s1`, the “activity change, negative = inhibition” value was 7.53% (inactive).

Regarding `Cc1ccc(C)c(-n2c(SCC(=O)O)nc3sc4c(c3c2=O)CCCC4)c1`, the “activity change, negative = inhibition” value is -7.11% (inactive).

With `COc1ccc(C2(C)ON(c3ccccc3C(F)(F)F)C2=O)cc1` (configuration not stated), the Potency was 6.57 µM (active).

With `Cc1cc(NC(=O)CCC(=O)N(c2ccccc2)C(C(=O)NC2CCCC2)c2ccncc2)no1` (configuration not stated), the “activity change, negative = inhibition” value is -15% (inactive).

Consider `CN(C(=O)c1cccc(OC2CCN(S(=O)(=O)N(C)C)CC2)c1)C1CCOC1` (configuration not stated), for which the “activity change, negative = inhibition” value was -0.341% (inactive).

As to `Cc1ccc(-c2nnn(CC(=O)N(CCO)C(C(=O)NC(C)(C)C)c3ccncc3)n2)cc1` (configuration not stated), the “activity change, negative = inhibition” value is 22.3% (inactive).

On to `CC(=O)NC(Cc1c[nH]c2ccccc12)C(=O)NCCc1ccccc1` (configuration not stated), for which the “activity change, negative = inhibition” value was -4.66% (inactive).

As for `O=C(Cn1nnc(-c2ccccc2)n1)NC(=O)NC1CCCC1`, the “activity change, negative = inhibition” value is 9.86% (inactive).

Turning to `COc1ccc(N2CCN(c3ccc([N+](=O)[O-])cc3Cl)CC2)cc1`, the “activity change, negative = inhibition” value was 5.17% (inactive).

Consider `O=C(Cc1cccs1)Nc1cccc(-c2nc3ccccc3[nH]2)c1`, for which the “activity change, negative = inhibition” value is -15% (inactive).

As for `CCOC(=O)c1c(NC(=O)C2CCN(S(=O)(=O)c3ccc(Cl)cc3)CC2)sc2c1CCCC2`, the Potency is 8.28 µM (active).

Take `O=C(NCCc1ccccc1)c1ccc2c(c1)N(Cc1ccccc1)CCS2`: the “activity change, negative = inhibition” value was -14.5% (inactive).

On to `CN(C)CCCNc1c2c(c(C#N)c3nc4ccccc4n13)CCC2`, for which the “activity change, negative = inhibition” value was -11.5% (inactive).

With `O=C(CSc1nnc(-c2cccs2)n1Cc1ccccc1)N1CCc2ccccc2C1`, the Potency is 6.57 µM (active).

Regarding `O=S(=O)(Nc1ccc(-c2ccc(N3CCOCC3)nn2)cc1)c1cc(Cl)ccc1Cl`, the “activity change, negative = inhibition” value is -10.8% (inactive).

For `COc1ccc2nc(/N=C(\N)NC(=O)Nc3ccccc3)nc(C)c2c1`, the Potency is 1.85 µM (active).

For the compound `O=c1c2c(nc3cc(-c4cccc(Cl)c4)[nH]n13)CCCC2`, the “activity change, negative = inhibition” value is 72.5% (inactive).

On to `CCCCn1c(=O)c(C(C)=O)c(O)c2ccccc21`, for which the “activity change, negative = inhibition” value was -4.84% (inactive).

For `Cc1ccc(SCc2c(C(=O)N/N=C/c3cccnc3)nnn2-c2nonc2N)cc1`, the “activity change, negative = inhibition” value was 9.31% (inactive).

Regarding `Cc1cc(C(=O)COc2ccccc2Cl)c(C)n1C1CC1`, the “activity change, negative = inhibition” value was 48.6% (inactive).

Turning to `COc1cccc(CNC(=O)C2CC(=O)N(C3CCCCCCC3)C2)c1` (configuration not stated), the “activity change, negative = inhibition” value is -13.4% (inactive).

`CCOC(=O)CNC(=O)N1c2ccccc2Sc2ccccc21`: the “activity change, negative = inhibition” value was 1.41% (inactive).

For the compound `COc1cc(OC)nc(NC(=O)CCl)n1`, the “activity change, negative = inhibition” value is 7.41% (inactive).

For the compound `COC(=O)C1=C(c2ccc(F)cc2F)C[C@@H]2CC[C@H]1N2C(=O)NC1CC1`, the “activity change, negative = inhibition” value is 17.9% (inactive).

With `O=C(COc1cccc(Cl)c1)NCc1ccccc1`, the “activity change, negative = inhibition” value was 10.5% (inactive).

For `O=C(COC(=O)CNC(=O)C1CCCCC1)Nc1cccc(F)c1`, the “activity change, negative = inhibition” value was -20% (inactive).

As to `Cc1ccc(/C=N/NC(=O)CN2CCN(Cc3ccccc3)CC2)s1`, the “activity change, negative = inhibition” value is 51% (inactive).

Consider `O=C(Cn1nnc(-c2ccc3c(c2)OCO3)n1)NCc1ccco1`, for which the “activity change, negative = inhibition” value is 39.3% (inactive).

In the case of `COc1cccc2sc(N(CCCN(C)C)C(=O)CCS(=O)(=O)c3ccccc3)nc12`, the “activity change, negative = inhibition” value was 22.4% (inactive).

For `CC1=CC(C)(C)Nc2ccc(OC(=O)C(Cc3ccccc3)N3C(=O)C4CCCCC4C3=O)cc21` (configuration not stated), the Potency is 13.1 µM (active).

Regarding `CN1C(=O)C(CC(=O)Nc2ccccc2)S/C1=N/c1nccs1` (configuration not stated), the “activity change, negative = inhibition” value is 41.6% (inactive).

Turning to `CC1CN(C(=O)CCC(=O)NCc2cccnc2)c2ccccc2O1` (configuration not stated), the “activity change, negative = inhibition” value is 8.83% (inactive).

On to `COC(=O)c1ccc(CNC(=O)C2CCC(=O)N(Cc3cccc(F)c3)C2)cc1` (configuration not stated), for which the “activity change, negative = inhibition” value is -0.0903% (inactive).

Regarding `COc1ccc(C)cc1N(C(=O)Cn1nnc(-c2ccc(C)o2)n1)C(C(=O)NC1CCCC1)c1ccncc1` (configuration not stated), the Potency was 5.22 µM (active).

Regarding `CCOCCn1c(C(C)C)nc2ccccc21`, the “activity change, negative = inhibition” value was 12.6% (inactive).

As for `COC(=O)C1=C(c2ccc(C(C)=O)cc2)C[C@@H]2CC[C@H]1N2C(=O)NCCNC(C)=O`, the “activity change, negative = inhibition” value is 37.2% (inactive).

For the compound `Cc1ccc(-c2noc(CNC(=O)c3ccoc3C)n2)cc1`, the “activity change, negative = inhibition” value is 33.4% (inactive).

As for `Brc1ccccc1C1Nc2cccc3cccc(c23)N1`, the Potency is 13.1 µM (active).

In the case of `CCC(C)(C)NC(=O)C(c1ccc(O)cc1)N(C(=O)Cn1nnc2ccccc21)c1ccc(NC(C)=O)cc1` (configuration not stated), the Potency is 2.08 µM (active).

On to `O=C(c1cc2ccccc2o1)N1CCN(S(=O)(=O)c2ccc(Cl)s2)CC1`, for which the Potency was 11.7 µM (active).

As to `Cc1ccc(-n2ncc3c2CCCC3NC(=O)c2cnccn2)cc1C` (configuration not stated), the “activity change, negative = inhibition” value was -16.1% (inactive).

With `CCN(CC(=O)Nc1cc(Cl)ccc1C)C(=O)CSCc1ccc(C)cc1`, the “activity change, negative = inhibition” value is 0.0039% (inactive).

In the case of `CC(C)(C)NC(=O)Cn1cnc([N+](=O)[O-])n1`, the “activity change, negative = inhibition” value is 10.5% (inactive).

In the case of `CN(CCc1ccccn1)C(=O)c1ccc(OC2CCN(CCc3ccccc3)CC2)cc1`, the “activity change, negative = inhibition” value is -14.2% (inactive).

Consider `COc1cc(/C=C/C(=O)N2c3ccccc3Sc3ccc(C(F)(F)F)cc32)cc(OC)c1OC`, for which the “activity change, negative = inhibition” value was -26.5% (inactive).

In the case of `CCN1CCN(c2ccc([N+](=O)[O-])cc2C(=O)c2ccc(Cl)cc2)CC1`, the “activity change, negative = inhibition” value was 0% (inactive).

For `Cc1sc2nc(SCCO)n(-c3ccccc3)c(=O)c2c1C`, the “activity change, negative = inhibition” value was 5.65% (inactive).

In the case of `COc1ccc(-c2nnc(SC(C)C(=O)NC3CC3)o2)cc1` (configuration not stated), the Potency is 10.4 µM (active).

Take `CSc1ccc(NC(=O)/C=C/C(=O)O)cc1`: the “activity change, negative = inhibition” value is 18.7% (inactive).

Consider `CC(C)(C)C(=O)NC1CC2CCCC(C1)N2C(=O)Nc1ccccc1F` (configuration not stated), for which the “activity change, negative = inhibition” value was 11.9% (inactive).

Regarding `COC(=O)C1=C(c2ccc(Cl)c(C(F)(F)F)c2)C[C@@H]2CC[C@H]1N2C(=O)NC1CC1`, the Potency was 14.7 µM (active).

For `O=S(=O)(Nc1ccc(-n2cnnn2)cc1)c1ccc(Cl)cc1`, the “activity change, negative = inhibition” value is -3.82% (inactive).

`Clc1ccc2nc3c(c(-c4ccccc4)c2c1)CNCC3`: the Potency was 13.1 µM (active).

For the compound `COc1ccc(NC(=O)CSc2nc3ccccc3c(=O)n2C)cc1`, the Potency is 9.28 µM (active).

For `COc1ccc(-n2c(C)cc(C(=O)CN3C(=O)NC4(CCc5ccccc54)C3=O)c2C)cc1` (configuration not stated), the Potency was 4.15 µM (active).

Consider `Cc1ccc(S(=O)(=O)N2CCC(C(=O)OCC(=O)N(C)c3ccccc3)CC2)cc1C`, for which the “activity change, negative = inhibition” value was -32.8% (inactive).

Regarding `O=C1NC[C@@H](Cc2ccc(O)cc2)N(CCc2cccc(F)c2)C1=O`, the “activity change, negative = inhibition” value is -26.7% (inactive).

As for `CCCn1c(SCC(=O)N2CCc3ccccc32)nnc1-c1ccncc1`, the “activity change, negative = inhibition” value is 0.223% (inactive).

As for `CC(C)(C)NC(=O)NC(=O)COC(=O)C1c2ccccc2Oc2ccccc21`, the “activity change, negative = inhibition” value was 2.8% (inactive).

Consider `COc1cccc(N(CC(=O)NC2CCCC2)C(=O)Cn2nnc(-c3ccc(C)cc3)n2)c1`, for which the “activity change, negative = inhibition” value is -15.8% (inactive).

For the compound `COc1ccccc1C(=O)NCCC(=O)NC(C)CCc1ccccc1` (configuration not stated), the “activity change, negative = inhibition” value is 5.59% (inactive).
